PubChem BioAssay (EPA / NIEHS)
The source made the active and inactive calls. The calls were made as follows: active = hit-call score of the fitted dose curve at least 0.9, where 1 is the maximum; inactive = score below 0.9.

Assay: ATG_FoxO_CIS: Attagene CIS-FACTORIAL HepG2 Assay for human Forkhead box O (FoxO) (AID 2282943)
Conditions: HepG2 Attagene cis-reporter, FoxO element, mRNA; actives raise or lower the signal
Protocol: ATG_CIS is a cell-based, multiplexed-readout assay that uses HepG2, a human liver cell line, with measurements taken at 24 hours after chemical dosing in a 24-well plate.ATG_FoxO_CIS is one of 52 assay component(s) measured or calculated from the ATG_CIS assay. It is designed to make measurements of mRNA induction, a form of inducible reporter, as detected with fluorescence intensity signals by Reverse transcription polymerase chain reaction (RT-PCR) and Capillary electrophoresis technology.Data from the assay component ATG_FoxO_CIS was analyzed into 1 assay endpoint. This assay endpoint, ATG_FoxO_CIS, was analyzed with bidirectional fitting relative to DMSO as the negative control and baseline of activity. Using a type of inducible reporter, measures of mRNA for gain or loss-of-signal activity can be used to understand the reporter gene at the transcription factor-level as they relate to the gene FOXO1 and FOXO3. Furthermore, this assay endpoint can be referred to as a primary readout, because this assay has produced multiple assay endpoints where this one serves a reporter gene function. To generalize the intended target to other relatable targets, this assay endpoint is annotated to the dna binding intended target family, where the subfamily is forkhead box protein.
Human liver HepG2 cells are transiently transfected with multiple reporter transcription units (MRTUs) in 6-well plates using FuGene 6 reagent (Roche; 3 ml FuGene/1 mg DNA). The MRTU constructs are regulated by a cis-regulating element (promoter). […] A major difference between the CIS and TRANS system is that in CIS activities of endogenous TFs are measured, whereas the TRANS assay evaluates changes in activities of exogenous, chimeric NR-Gal4 proteins. […] At the end of 24 hour incubation, total RNA was isolated using TriZol reagent (Invitrogen). The isolated RNA is then reverse-transcribed using oligo(dT) primer and Mo-MLV reverse transcriptase (Invitrogen) with DNAse I (Ambion) treatment for 30 min. The one-tenth of the produced cDNA was amplified by PCR using Taq DNA polymerase (Invitrogen) and two reporter sequence-specific primers. The PCR products were fluorescently labeled by primer extension with 6-arboxyfluorescein (6-FAM) 5'-labeled reporter sequence-specific primer (2 min at 95 C, 20 s at 68 C and 10 min at 72 C) and these products were digested with 5U of HpaI (New England Biolabs) for 2h at 37 C. The fragments were purified using Qiaquick PCR columns (Qiagen), analyzed on an ABI 3130xL genetic analyzer (Applied Biosystems) with peak positions identified by using a set of X-rhodamine (ROX)-labeled MapMarker1000 molecular weight standards (BioVentures). The raw capillary electrophoresis data was processed using Attagraph software (Attagene).
With O=C(OC(=O)C(F)(F)C(F)(F)F)C(F)(F)C(F)(F)F the outcome was “inactive”. For Cc1cc(Cc2cc(C)cc(C(C)(C)C)c2O)c(O)c(C(C)(C)C)c1, the AC50 was 51.4 µM (active). In the case of O=C(O)c1cccc(C(=O)O)n1, the outcome is reported as “inactive”. In the case of C[N+](C)(CCCNS(=O)(=O)CCC(F)(F)C(F)(F)C(F)(F)C(F)(F)C(F)(F)C(F)(F)F)CC(=O)[O-], the outcome is reported as “inactive”. In the case of OCC1CCC(CO)CC1 (stereo not given), the outcome is reported as “inactive”. For CCCCCCCCC1CCC(=O)O1 (stereo not given), the outcome was “inactive”. For CCCCN(C)C, the outcome was “inactive”. In the case of CC1CCC(C(=O)O)CC1 (stereo not given), the outcome is reported as “inactive”. In the case of CC1CCC(CO)CC1 (stereo not given), the outcome is reported as “inactive”. For CN(Cc1cnc2nc(N)nc(N)c2n1)c1ccc(C(=O)N[C@@H](CCC(=O)O)C(=O)O)cc1, the outcome was “inactive”. In the case of CCCCC(CC)C(=O)O (stereo not given), the outcome is reported as “inactive”. In the case of COc1cc(OC)nc(NC(=O)NS(=O)(=O)Nc2ccccc2C(=O)N(C)C)n1, the outcome is reported as “inactive”. In the case of O=C(O)C(=O)O, the outcome is reported as “inactive”. With CC(C)C=O the outcome was “inactive”. For CCCCCCCCCC=CCC1CC(=O)OC1=O (stereo not given), the outcome was “inactive”. For NCc1cccc(CN)c1, the outcome was “inactive”. For CS(=O)(=O)c1ccc([C@@H](CC2CCCC2)C(=O)Nc2cnccn2)cc1Cl, the AC50 was 152 µM (active). For CCCCCCCCCCCCCCC, the outcome was “inactive”. With CC=O the outcome was “inactive”. For NS(=O)(=O)O, the outcome was “inactive”. For Oc1c(Cl)ccc(Cl)c1Cl, the outcome was “inactive”. With CCCCCCc1ccc(N)cc1 the outcome was “inactive”. For CC(C)[C@@H]1CC[C@@H](C)C[C@H]1O, the outcome was “inactive”. With Cc1cc(C(=C2C=CC(=Nc3ccc(S(=O)(=O)O)cc3)C=C2)c2ccc(Nc3ccc(S(=O)(=O)O)cc3)cc2)cc(S(=O)(=O)O)c1N the outcome was “inactive”. For NNC(=O)CCCCC(=O)NN, the outcome was “inactive”. In the case of CC(O)COc1ccccc1 (stereo not given), the outcome is reported as “inactive”. For CCC1CO1 (stereo not given), the outcome was “inactive”. With COC(=O)CC(C(C)=O)C(=O)OC (stereo not given) the outcome was “inactive”. In the case of Cc1cccc2c1ccc1ccccc12, the outcome is reported as “inactive”. For FC1(F)C=CC(F)(F)C1(F)F, the outcome was “inactive”. With NC(C(F)(F)F)C(F)(F)F the outcome was “inactive”. In the case of C=CC(=C)CC/C=C(\C)CCC=C(C)C, the outcome is reported as “inactive”. With CC(C)c1c(C(=O)Nc2ccccc2)c(-c2ccccc2)c(-c2ccc(F)cc2)n1CC[C@@H](O)C[C@@H](O)CC(=O)O the outcome was “inactive”. With COC(=O)C(F)(F)C(F)(F)C(F)(F)F the outcome was “inactive”. In the case of CCC(=O)C=Cc1ccc(OC)cc1, the outcome is reported as “inactive”. With CCCCCCCCCCCCCCCCCC[N+](C)(C)Cc1ccccc1 the outcome was “inactive”. With CCCC=O the outcome was “inactive”. With O=P(O)(O)CCC(F)(F)C(F)(F)C(F)(F)C(F)(F)C(F)(F)C(F)(F)F the outcome was “inactive”. In the case of CC(C)(C)C1CCCCC1O (stereo not given), the outcome is reported as “inactive”. For CC(C)(O)C(=O)c1ccccc1, the outcome was “inactive”.
